# Source: PubChem BioAssay (NCATS)
# Records with an inconclusive call do not appear. Where a call stands in place of a potency, no number is given. Activity calls are given as the source filed them. The call rests on the fitted dose curve; in most records, active means well fitted curve in the direction sought with a large enough effect; inconclusive means small, poorly fitted or top-dose-only effect, or another doubt; inactive means no such curve, though single readings can be large; an effect the other way counts as inactive or inconclusive.
# Assay: qHTS of pediatric cancer cell lines to identify multiple opportunities for drug repurposing: Confirmatory screen for NB1643 cells (AID 1347109); further: nearly all actives have a fitted effect of over 45% in size; further: potency means the concentration at half of the fitted maximal effect
# Conditions: NB1643 neuroblastoma cell viability; series mostly up to 45.9 µM
# Method in brief: (§1)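 Viability after 48 h compound treatment at 37C, 500-1,000 cells/well, read as ATP luminescence with CellTiter-Glo. Primary screens used 11-point (MIPE, 0.78 nM-46 µM) or 8-point (NPC, 0.59 nM-46 µM) final concentrations; follow-up screens used 11-point dilutions.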
row,Structure (SMILES),Potency
1,COc1cc(C(=O)NCCCCCC(=O)O)cc(OC)c1OC,inactive
2,CC(=O)OCC(=O)[C@@]1(O)CC[C@H]2[C@@H]3CCC4=CC(=O)C=C[C@]4(C)[C@@]3(F)[C@@H](O)C[C@@]21C,10.4 µM (active)
3,O=C(Cn1ccnc1[N+](=O)[O-])NCc1ccccc1,inactive

# Assay: qHTS of pediatric cancer cell lines to identify multiple opportunities for drug repurposing: Confirmatory screen for DAOY cells (AID 1347114); further: nearly all actives have a fitted effect of over 65% in size
# Conditions: DAOY medulloblastoma cells viability, cytotoxicity qHTS; series mostly up to 45.9 µM
# Description: Drug repurposing or repositioning has been offered as a strategy for drug development in oncology programs. This approach has special potential for childhood cancers and other rare or orphan diseases, where the expected return on new drug development has been a disincentive to pharmaceuticals.
# In this project we exploit the poly-pharmacology of drugs to discover new indications via phenotypic screening of a panel of 19 well-characterized cell lines derived from solid tumors seen in children and adolescents. The goal is to identify approved drugs with previously unrecognized anticancer properties that has the potential to reveal new mechanisms and biological processes involved in carcinogenesis or drug resistance. We employed a titration-based paradigm (quantitative high-throughput screening or qHTS), where all compounds were tested at multiple concentrations for their effect on cell viability. Concentration-response curves (CRCs) were derived directly from the primary screen, and both potency and efficacy values were used to identify compounds with robust bioactivity profiles. We screened the NIH Chemical Genomics Center (NCGC) Pharmaceutical Collection (NPC) and Mechanism Interrogation Plate (MIPE) small molecule collections of approved and investigational compounds against these cell lines; and measured metabolically active cells after 48 hours of compound treatment as a proxy for cell viability.
# Assay Submitter: Nathalia J. Martinez, National Center for Advancing Translational Sciences, National Institutes of Health, Rockville, MD, USA; email: natalia.martinez@nih.gov
# [1] Shen, M et al. Quantitative high-throughput phenotypic screening of pediatric cancer cell lines identifies multiple opportunities for drug repurposing. Oncotarget 2017 Dec 19;9(4):4758-4772. PMID 29435139.
# The cells were obtained from University of North Carolina (UNC), Pediatric Preclinical Testing Program (PPT), and Coriell Institute (CI).
# qHTS cell viability assay:
# Cells were assayed in growth media at a density of 500-1,000 cells/well. Five microliters of cells were dispensed into 1,536-well, white, solid-bottom, TC-treated plates (Greiner Bio One) using a multidrop dispenser and incubated at 37 degrees C, 5% CO2, under a humidified atmosphere for 5 hours. Twenty-three nanoliters of compounds and controls (neutral control DMSO or positive control bortezomib at final concentration of 2.3 µM) were subsequently transferred by Kalypsys pintool. […] After a 15 min incubation at room temperature, samples were analyzed for luminescence intensity using a ViewLux High-throughput CCD imager equipped with clear filters.
row,Structure (SMILES),outcome
1,COc1cc(C(=O)NCCCCCC(=O)O)cc(OC)c1OC,inactive
2,CC(=O)OCC(=O)[C@@]1(O)CC[C@H]2[C@@H]3CCC4=CC(=O)C=C[C@]4(C)[C@@]3(F)[C@@H](O)C[C@@]21C,inactive
3,O=C(Cn1ccnc1[N+](=O)[O-])NCc1ccccc1,inactive

# Assay: qHTS of pediatric cancer cell lines to identify multiple opportunities for drug repurposing: Confirmatory screen for BT-37 cells (AID 1347117); further: potency means the concentration at half of the fitted maximal effect;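 further: viability measured after 48 h of compound exposure; nearly all actives have a fitted effect of over 55% in size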
# Conditions: BT-37 pediatric cancer cells, viability; series mostly up to 45.9 µM
# Method in brief: as §1
row,Structure (SMILES),Potency
1,COc1cc(C(=O)NCCCCCC(=O)O)cc(OC)c1OC,inactive
2,CC(=O)OCC(=O)[C@@]1(O)CC[C@H]2[C@@H]3CCC4=CC(=O)C=C[C@]4(C)[C@@]3(F)[C@@H](O)C[C@@]21C,16.5 µM (active)
3,O=C(Cn1ccnc1[N+](=O)[O-])NCc1ccccc1,inactive

# Assay: qHTS of pediatric cancer cell lines to identify multiple opportunities for drug repurposing: Confirmatory screen for U-2 OS cells (AID 1347122); further: nearly all actives have a fitted effect of over 65% in size
# Conditions: U-2 OS osteosarcoma cell viability; series mostly up to 45.9 µM
# Method in brief: as §1
row,Structure (SMILES),outcome
1,COc1cc(C(=O)NCCCCCC(=O)O)cc(OC)c1OC,inactive
2,CC(=O)OCC(=O)[C@@]1(O)CC[C@H]2[C@@H]3CCC4=CC(=O)C=C[C@]4(C)[C@@]3(F)[C@@H](O)C[C@@]21C,inactive
3,O=C(Cn1ccnc1[N+](=O)[O-])NCc1ccccc1,inactive
